tim23-1 inh – inhibits growth of tim23-1 mutant yeast. inhibition, % at 20 µM. S. cerevisiae tim23-1 growth, BacTiter-Glo luminescence, 24 h. 330,000 tested, 1.3% active;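 active means growth inhibition of the mutant yeast at or above 50%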;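 further: temperature-sensitive mutant grown at 25 °C; plate controls were DMSO-treated mutant yeast for no effect and medium wells lacking yeast for full effect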
tim10-1 inh – tim10-1 yeast growth inhibition; 330,000 tested, 2.2% active; AID 463190; inhibition, % at 20 µM; S. cerevisiae tim10-1 ts strain growth, BacTiter-Glo, 24 h;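 active means inhibition of at least 40%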;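 further: mutant grown at 25 °C; 0% = DMSO wells with yeast and 100% = wells holding no yeast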
TIM10 inh – growth inhibitors of TIM10 yeast strain; AID 463195; inhibition, % at 10 µM; S. cerevisiae TIM10 strain growth, BacTiter-Glo luminescence, 24 h; 330,000 tested, 1.4% active;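 active means inhibition of 40% or more at the single tested concentration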;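 further: wild-type TIM10 isogenic control strain grown at permissive 25 °C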
MPTP inh – inhibitors of mitochondrial permeability transition pore | isolated mouse mitochondria, Ca2+ swelling absorbance, 30 min | 360,000 tested, 1.4% active | inhibition, % at 10 µM;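 active means inhibition of 50% or more, scaled per plate between neutral and stimulator controls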;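 further: 0% = DMSO wells given calcium and 100% = 1 mM EGTA wells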
Mdm2-MdmX inh – human Mdm2/MdmX binding inhibition | SaOS-2 split-luciferase Mdm2/MdmX complementation, luminescence | inhibition, % at 8 µM | 330,000 tested, 3% active;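 active means inhibition of at least 50% at 8 µM in the primary screen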
Target sequence (O15151 whole entry, looked up): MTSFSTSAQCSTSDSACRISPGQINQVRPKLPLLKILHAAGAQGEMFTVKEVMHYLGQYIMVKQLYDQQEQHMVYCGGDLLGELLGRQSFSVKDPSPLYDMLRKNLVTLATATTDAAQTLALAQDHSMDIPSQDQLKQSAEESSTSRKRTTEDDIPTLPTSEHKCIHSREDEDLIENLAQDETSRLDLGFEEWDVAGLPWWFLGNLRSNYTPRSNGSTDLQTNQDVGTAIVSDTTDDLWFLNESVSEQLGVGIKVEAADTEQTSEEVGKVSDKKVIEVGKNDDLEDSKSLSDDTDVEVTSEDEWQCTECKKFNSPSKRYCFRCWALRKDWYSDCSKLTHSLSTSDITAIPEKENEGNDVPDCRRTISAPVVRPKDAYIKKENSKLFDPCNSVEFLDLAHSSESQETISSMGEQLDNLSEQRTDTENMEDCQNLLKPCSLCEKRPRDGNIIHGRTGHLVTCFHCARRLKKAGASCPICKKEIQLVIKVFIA
Target sequence (Q00987 whole entry, looked up): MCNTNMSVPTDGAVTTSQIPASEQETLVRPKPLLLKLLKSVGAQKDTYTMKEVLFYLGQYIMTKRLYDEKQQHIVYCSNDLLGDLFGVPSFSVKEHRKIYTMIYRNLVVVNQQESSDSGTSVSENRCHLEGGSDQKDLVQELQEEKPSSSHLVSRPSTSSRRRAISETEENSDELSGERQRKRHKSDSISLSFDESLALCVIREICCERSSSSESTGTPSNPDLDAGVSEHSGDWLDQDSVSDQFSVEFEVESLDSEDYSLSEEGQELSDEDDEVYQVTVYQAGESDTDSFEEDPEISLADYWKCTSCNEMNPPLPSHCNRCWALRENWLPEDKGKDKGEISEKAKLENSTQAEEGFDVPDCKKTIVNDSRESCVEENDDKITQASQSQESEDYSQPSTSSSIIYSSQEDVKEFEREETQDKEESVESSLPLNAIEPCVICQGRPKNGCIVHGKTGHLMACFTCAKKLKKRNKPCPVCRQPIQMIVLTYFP
MPTP counter – membrane potential counter-screen of mitochondrial pore inhibitors; 5,000 tested, 78% active; inhibition, % at 10 µM; AID 624504; isolated mitochondria, Rhodamine 123 fluorescence; shares compounds with MPTP inh; in the data active means inhibition above about 22%;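 further: 0% = DMSO vehicle and 100% = positive control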
MPTP swell DR – MPTP inhibition, dose response swelling confirmation; shares compounds with MPTP inh; isolated mitochondria swelling, absorbance; IC50, µM; 780 tested, 58% active; AID 651561; in the data active means IC50 below about 20 µM
MPTP cs DR – active in counter-screen for permeability transition pore inhibitors | shares compounds with MPTP inh | isolated mitochondria counterscreen, fluorescence read-out | IC50, µM | 780 tested, 49% active; in the data active means IC50 below about 80 µM
Active calls of the source: *; i = inactive; . = not tested or not shown. This is a sample that favours compounds with a hit; in the whole collection about 6.3% have one here.

SMILES | tim23-1 inh | tim10-1 inh | TIM10 inh | MPTP inh | Mdm2-MdmX inh | MPTP counter | others
CC(=O)c1ccc(NC(=O)Nc2ccc(Br)cc2C)cc1 | 1 | -5 | -8 | 90* | 27 | 97*
O=C(Nc1csc([N+](=O)[O-])c1)Nc1c(Cl)cccc1Cl | 9 | 14 | 10 | 67* | 30 | 88*
Cc1nc(N2CCCCC2C)c2c(C)c(C(=O)Nc3cccc(C(F)(F)F)c3)sc2n1 (configuration not stated) | 17 | 17 | 10 | 70* | 43 | 41*
CC(C)CCN1C(=O)c2ccc(C(=O)Nc3ccc(Br)cc3C(=O)O)cc2C1=O | 29 | 21 | 8 | 93* | 17 | 46*
Cc1csc(SCC(=O)c2c(N)n(CC(C)C)c(=O)n(C)c2=O)n1 | 19 | 9 | -7 | 51* | 8 | 15 | MPTP swell DR=i;MPTP cs DR=5.8*
N#Cc1c(NC(=O)Cn2c(=O)oc3ccccc32)oc(-c2ccccc2)c1-c1ccccc1 | 1 | 4 | 0 | 95* | 0 | 44*
CC(=O)c1ccc(NC(=S)NCCc2cccc(Cl)c2)cc1 | 24 | 18 | 30 | 86* | -50 | 95*
O=S(=O)(Nc1ccc(S(=O)(=O)Nc2nccs2)cc1)c1ccc2c(c1)OCCO2 | 13 | 18 | 6 | -1 | 37 | .
Cc1cccc(-c2ocnc2C(=O)Nc2ncc(C)s2)c1 | . | . | . | 0 | . | .
C[C@H]1COc2cc(N(C)CCO)ccc2S(=O)(=O)N1 | . | . | . | -2 | . | .
CCSc1nnc(NC(=O)C2CCCN(C(=O)c3ccc(Cl)cc3)C2)s1 (configuration not stated) | . | . | . | 0 | . | .
Cc1ccc(NS(=O)(=O)c2ccc(C3CCCCC3)cc2)cc1 | 13 | 11 | 11 | 73* | 24 | 78*
COC(=O)[C@]1(C)N[C@H](c2ccc(-c3ccc(OC)cc3)cc2)[C@@H]2C(=O)N(C)C(=O)[C@@H]21 | 7 | 8 | 6 | 0 | 1 | .
CC(C)c1cccc(-c2csc(C(C)(O)c3ccncc3)n2)c1 (configuration not stated) | . | . | . | 95* | . | 89*
O=c1oc2c(-c3ccc([N+](=O)[O-])cc3)cc(O)cc2s1 | 1 | 10 | -7 | 78* | -14 | 55*
N=C1/C(=C/c2cccs2)C(=O)N=C2SN=C(SCc3ccccc3)N12 | 5 | 9 | 15 | 86* | -8 | 71*
S=C(NCc1ccccn1)NN=Cc1ccccn1 | . | . | . | 0 | . | .
CC(C)(C)Cc1c(-c2ccc(Cl)cc2)nc2c(Cl)cc(C(F)(F)F)cn12 | . | . | . | 3 | . | .
CCCCN1C(=N)N([C@@H](C)CN2CCC[C@H]2CN2C(N)=NC[C@H]2CC(C)C)C[C@H]1Cc1ccccc1 | -9 | -12 | -4 | 67* | -30 | 1 | MPTP swell DR=9*;MPTP cs DR=>80
COC(=O)c1cc(OC)c(OC)cc1NC(=S)Nc1cccc(Cl)c1 | -12 | -10 | 7 | 91* | 7 | 110*
COc1ccc(OC)c2sc(NC(=O)CCSc3ccccc3)nc12 | -16 | -6 | -21 | 1 | 48 | .
COc1ccc(NC(=S)Nc2ccc(S(=O)(=O)N3CCCCC3)cc2)cc1 | . | . | . | 27 | . | .
COc1ccc(-c2ccc3[nH]c4c(c3c2)CCN2C(=O)[C@@H]([C@H](C)O)[C@@H](N(C)C(=O)Nc3ccc(F)cc3)C[C@@H]42)cc1 | . | . | . | -1 | . | .
CC(C)S(=O)(=O)c1csc(NC(=O)Nc2cccc([N+](=O)[O-])c2)c1Cl | -8 | -19 | -9 | 84* | 36 | 69*
COc1ccccc1Nc1nc(NCCCN(C)C)nc(N)c1[N+](=O)[O-] | 11 | 12 | -2 | 0 | 38 | .
SMILES | tim23-1 inh | tim10-1 inh | TIM10 inh | MPTP inh | Mdm2-MdmX inh | MPTP counter | others
CCn1c(=O)c(C(=O)NCc2ccc(OC)cc2)c(O)c2ccccc21 | -19 | -4 | 4 | 6 | -2 | .
O=C(Nc1ncc(S(=O)(=O)c2ccc([N+](=O)[O-])cc2)s1)c1cccc2ccccc12 | 21 | 36 | 16 | 54* | 42 | 79*
Cc1sc2ncnc(NCC(O)c3ccccc3)c2c1C (configuration not stated) | 1 | -6 | 8 | 69* | -10 | 58*
Cc1cccc(C(=O)NC(=S)NNC(=O)c2ccc(Cl)cc2)c1 | . | . | . | 95* | . | 19
O=C1NC[C@H](CCCCN2C[C@H](Cc3ccccc3)N(Cc3ccccc3)C(=O)C2=O)N(CCc2ccccc2)C1=O | . | . | . | 1 | . | .
Cc1ccccc1C(=O)NNC(=O)C12CC3CC(CC(C3)C1)C2 | 7 | 14 | 2 | 0 | -30 | .
COC(=O)[C@H]1C[C@@]2(O)CN(S(=O)(=O)c3ccc(C)cc3)C[C@@]2(OC(=O)Nc2cccs2)C[C@H]1C(=O)OC | . | . | . | 1 | . | .
CN1CCN(C2=Cc3ccccc3Sc3cc(F)c(Cl)cc32)CC1 | -11 | 15 | 26 | 32 | 37 | .
CCC(c1nnnn1-c1ccc2c(c1)OCCO2)N1CCN(c2ccc(C)cc2)CC1 (configuration not stated) | . | . | . | 1 | . | .
CCCCCCCNC(=O)C1(CC2CC(c3ccc(Cl)cc3)=NO2)CCN(C(=O)Cc2ccc(F)cc2)CC1 (configuration not stated) | 9 | 7 | 9 | 2 | 30 | .
O=C(Nc1nc(-c2ccc(F)cc2)cs1)C1CCN(C(=O)c2ccc(F)cc2)CC1 | 29 | 33 | 18 | 64* | 27 | 78*
COc1ccc2[nH]c(=O)c(CN(CC3CCCO3)C(=S)Nc3ccccc3)cc2c1 (configuration not stated) | 16 | 14 | 4 | -2 | 12 | .
OC1(c2cccc(C(F)(F)F)c2)CCN(c2ncnc3c2[nH]c2ccc(F)cc23)CC1 | . | . | . | 50* | . | 87*
Cn1nc(C(=O)Nc2ccccc2N2CCOCC2)ccc1=O | -6 | -6 | -14 | 1 | 9 | .
Cc1ccc(OCc2nc3c4c(ncn3n2)-c2ccccc2CC42CCCC2)cc1 | -4 | -18 | -14 | 57* | 18 | -8 | MPTP swell DR=8.4*;MPTP cs DR=>80
Nc1c(C(=O)c2ccc(Br)cc2)oc2ccccc12 | 18 | 5 | 17 | 1 | -36 | .
Nc1nc(Cl)cc(NCCc2ccc(O)cc2)n1 | 6 | 5 | -5 | 4 | 27 | .
Cc1ccc(/C=C/C(=O)Nc2ccc(Oc3ccccc3)cc2)o1 | . | . | . | 17 | . | .
O=S(=O)(c1cccs1)N1CCN(CC(O)COc2cc(Cl)ccc2Cl)CC1 (configuration not stated) | 4 | 38 | 34 | 87* | 15 | 91*
O=c1c2c(nc3c(-c4cccc(Br)c4)c[nH]n13)CCCC2 | 7 | 20 | -3 | 58* | 32 | 73*
Cc1cccc(C(=O)NC(=S)NNC(=O)c2cccs2)c1 | -6 | 29 | 15 | 54* | 39 | -12
Cc1ccc(CNc2nc(NCc3ccccc3)nc3ccsc23)c(C)c1 | . | . | . | 53* | . | 101*
Cn1nc(-c2ccccc2)cc1NC(=O)Nc1ccc(F)cc1 | -16 | -15 | -5 | 66* | -17 | 81*
COc1cc(NC(=O)c2cnc(N)s2)cc(C(=O)Nc2cccc(C(F)(F)F)c2)c1 | -2 | -10 | -8 | 0 | 35 | .
O=C(NC1CCCCC1)c1nc(C2CCNCC2)oc1-c1ccccc1 | . | . | . | 1 | . | .
c1cncc(-c2ccc3ncnc(NCc4ccc5c(c4)OCO5)c3c2)c1 | -7 | -30 | -39 | 0 | 42 | .

Bioassay records: PubChem BioAssay, Sanford-Burnham Center for Chemical Genomics
